Assay outcomes: PubChem BioAssay, several laboratories
Hits are enriched below; roughly 5.9% of the tested compounds scored in any of these assays.
Rtt109 HAT inh = blocks Candida albicans Rtt109/Vps75 acetyltransferase activity; purified Rtt109/Vps75, ThioGlo CoA-SH fluorescence, 4 h; inhibition, % at 34.9 µM; Q5AAJ8; 0.16% of 330,000 active;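 active = inhibition of at least 50% in every replicate; inconclusive = best replicate reaches 50% inhibition but some replicates fall short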
Target sequence (Q5AAJ8 whole entry, looked up): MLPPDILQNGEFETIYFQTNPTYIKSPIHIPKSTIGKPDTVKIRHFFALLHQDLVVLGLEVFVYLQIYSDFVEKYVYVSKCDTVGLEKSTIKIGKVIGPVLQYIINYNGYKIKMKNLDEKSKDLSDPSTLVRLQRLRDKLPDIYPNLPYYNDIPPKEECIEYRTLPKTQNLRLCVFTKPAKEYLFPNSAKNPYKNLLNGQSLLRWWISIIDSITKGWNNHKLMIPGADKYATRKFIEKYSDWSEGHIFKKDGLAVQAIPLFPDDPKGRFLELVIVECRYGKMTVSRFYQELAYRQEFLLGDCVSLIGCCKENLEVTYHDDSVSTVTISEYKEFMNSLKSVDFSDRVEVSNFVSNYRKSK
ABHD5-PLIN5 inh = ABHD5-PLIN5 protein interaction inhibition; Split G. princeps luciferase complementation, luminescence, 4 h; inhibition, % at 4 µM; 0.78% of 360,000 active; AID 602281;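 active = inhibition above the mean inhibition across every tested compound plus 3 SD, cut at about 22% in these data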;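 also: 0% = DMSO only wells and the 100% control is not disclosed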
rCAG RNA binder = molecules binding r(CAG) RNA repeats; r(CAG) RNA repeat, TO-PRO-1 dye displacement fluorescence; inhibition, % at 3 µM; 1.3% of 370,000 active; AID 651821;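 active = inhibition above the plate cutoff, the mean of all test compounds on that plate plus 3 SD, cut at about 35% in these data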;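 also: 0% = DMSO alone and 100% = 100 µM mitoxantrone as full dye displacement; higher means more dye released from RNA so lower well fluorescence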
ALR H2O2 inh = blocks human ALR sulfhydryl oxidase activity; P55789; purified ALR, DTT oxidation, H2O2 HRP-luminol luminescence; inhibition, % (no concentration beside the values); 3.8% of 290,000 active;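 active = mean replicate inhibition above about 79%, with every replicate also reaching it, limit read from the data; inconclusive = only one of the two criteria met; inactive = mean below limit and not every replicate reaching it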
Target sequence (P55789 whole entry, looked up): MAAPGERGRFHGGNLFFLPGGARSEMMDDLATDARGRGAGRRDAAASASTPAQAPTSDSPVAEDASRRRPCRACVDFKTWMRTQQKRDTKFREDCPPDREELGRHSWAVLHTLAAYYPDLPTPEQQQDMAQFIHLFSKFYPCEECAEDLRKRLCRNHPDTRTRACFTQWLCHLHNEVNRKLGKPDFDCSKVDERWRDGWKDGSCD
LANA-H2A inh = blocks KSHV LANA binding to histone H2A/H2B; cell-free LANA-H2A/H2B peptide, fluorescence polarization; inhibition, % (no concentration beside the values); 0.6% of 320,000 active; AID 2629; in the data active = inhibition mostly above about 10%, no sharp cut-off; inactive = mostly below about 6.7%
PRMT1 inh = blocks human protein arginine methyltransferase 1. AID 652257. 1.3% of 370,000 active. recombinant PRMT1, activity-based probe fluorescence polarization. inhibition, % at 2.79 µM. Q99873;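 active = inhibition above about 21% made by adding two undisclosed values, limit read from the data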
PRMT1 inh conf = confirmation of human PRMT1 inhibitors; AID 687036; inhibition, % at 2.79 µM; 42% of 3,300 active; recombinant His-PRMT1, activity-based probe fluorescence polarization; shares compounds with PRMT1 inh;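 active = mean inhibition across replicates above the hit cutoff derived for the earlier primary screen, cut at about 22% in these data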
Starred values were filed as active, the others as inactive; ? = inconclusive; nt = no result given.

SMILES	Rtt109 HAT inh	ABHD5-PLIN5 inh	rCAG RNA binder	ALR H2O2 inh	LANA-H2A inh	PRMT1 inh	PRMT1 inh conf
Cc1ccc(/C=c2\sc3n(c2=O)CN(c2ccc(Br)cc2)CN=3)o1	23	21	6	-9	-2	36*	5
CC(C)CNC(=O)OCc1cn(Cc2ccc(Cl)cc2)nn1	nt	nt	0	nt	nt	0	nt
O=c1c2ccccc2sn1-c1ccc(Cl)cc1Cl	nt	-9	0	nt	nt	74*	94*
CC(C)COC(=O)NCC12C=CC(O1)C1C(=O)N(c3ccc(Cl)cc3)C(=O)C12 (stereo not drawn)	16	5	-1	nt	0	37*	33*
Cc1ccc2c(c1)C(N1CCCC1=O)CC(c1ccco1)N2 (stereo not drawn)	-11	19	1	nt	1	25*	6
CCCc1cc(=O)[nH]c2nnc(SCC(=O)Nc3nccs3)n12	-1	15	1	-8	8	-4	nt
O=C(O)/C=C/c1cccc(OCc2ccccc2)c1	3	-8	3	3	-1	0	nt
Cc1cccc(-n2c(C)c(-c3ccccc3)[nH]c2=S)c1	9	-6	3	82*	2	34*	16
CC(=O)N1CCN(c2cc(-c3ccco3)nc3cc(-c4ccccc4)nn23)CC1	nt	nt	nt	nt	nt	51*	8
CN(C)c1cccc(C(=O)NNC(=O)CSc2ccccc2)c1	6	-8	0	nt	3	4	nt
CC(=O)Nc1nc(=O)c2ccccc2s1	3	-1	-2	13	-8	44*	33*
Cc1[nH]c(=S)c(C#N)c2c1CCCC2	-1	3	1	-2	-5	40*	19
CC(=O)Nc1ccc(Sc2ncnc3scc(-c4ccccc4)c23)cc1	14	-7	2	nt	0	35*	37*
CC(=O)c1cc(NC(=O)c2ccc(C)cc2)c(=O)oc1C	-2	-11	4	45	3	33*	-6
Nc1nc2c(ncn2[C@@H]2O[C@H](C(=O)N[C@H](Cc3ccccc3)C(=O)NCc3ccccc3)[C@@H](O)[C@H]2O)c(=O)[nH]1	nt	nt	6	nt	nt	2	nt
COC(=O)c1ccc(N)c2c(N)ccc(C(=O)OC)c12	nt	nt	6	nt	nt	5	nt
CCN(C(=O)COC(=O)c1ccc(Cl)c(S(=O)(=O)N2CCCCC2)c1)C1CCS(=O)(=O)C1 (stereo not drawn)	-1	6	-1	36	4	-7	nt
O=C(O)c1ccccc1Nc1cccc(C(F)(F)F)c1	1	-3	8	nt	-19	-4	nt
O=C(CSc1nc2ccccc2n1Cc1ccccc1)NN=C/C=C/c1ccccc1	nt	nt	8	nt	nt	-9	nt
C=CCc1cccc2cc(C(=O)Nc3ccccc3C(=O)O)c(=O)oc12	3	-1	38*	nt	nt	36*	18
COc1cc(CNc2ccc3[nH]c(=O)[nH]c3c2)cc(Br)c1OCC(=O)NC(C)(C)C	15	0	-4	nt	-4	25*	12
COC(=O)[C@]12C[C@H](CC(=O)NCC3CCCCC3)C(=O)N(CCC3=CCCCC3)C1=C[C@H](C(C)C)O[C@@H]2C1CC1	nt	nt	3	nt	nt	21	nt
Cc1cc([N+](=O)[O-])nn1CC(=O)NNC(=S)Nc1ccc(Cl)cc1	-2	-1	18	?	2	-4	nt
CCN(C[C@H]1N[C@@](Cc2ccccc2)(C(=O)OC)[C@H]2C(=O)N(Cc3ccccc3)C(=O)[C@@H]12)S(=O)(=O)c1ccc(OC)cc1	2	0	9	nt	-3	1	nt
COc1ccc(-c2cn(CCN)c(-c3ccncc3)n2)cc1	3	5	0	0	2	0	nt
SMILES	Rtt109 HAT inh	ABHD5-PLIN5 inh	rCAG RNA binder	ALR H2O2 inh	LANA-H2A inh	PRMT1 inh	PRMT1 inh conf
CCCCC(=O)Nc1ccc(C(=O)NNC(=S)NC(=O)c2ccccc2[N+](=O)[O-])cc1	-1	-8	22	18	-6	-1	nt
CN(C)c1ccc(S(=O)(=O)NCC(=O)NCc2ccccc2)cc1[N+](=O)[O-]	5	-7	4	nt	-2	27*	26*
COCCN(C(=S)Nc1c(C)cc(C)cc1C)C(C)c1cccnc1 (stereo not drawn)	-4	-4	-2	-8	3	74*	63*
CCn1c(SCC(=O)Nc2ccc(-c3nc4ccc(C)cc4s3)cc2)nnc1-c1ccccc1	nt	nt	nt	2	-2	nt	nt
O=C(Oc1ccc(/C=N/Nc2ccccc2)cc1)c1ccccc1	-29	2	4	4	-3	3	nt
COc1ccc(Cc2nnc(SCC(=O)Nc3ccc(C)cc3)n(N)c2=O)cc1	6	1	6	-5	0	20	nt
Cc1cc(/C=N/NC(N)=S)c(O)c(/C=N/NC(N)=S)c1	-26	6	-442	nt	0	75*	82*
CCOC(=O)C(=C1Nc2ccccc2N1)n1c(-c2ccco2)nc2ccccc21	nt	-4	30	nt	nt	29*	88*
COc1ccc(/C=N/n2c(-c3n[nH]c4c3CCC4)n[nH]c2=S)cc1	3	-3	2	?	3	-3	nt
COc1ccc(S[C@]2(C(=O)N(C)C)CC(=O)N(c3ccc(Cl)cc3)[C@@H]2c2ccc(OC)cc2)cc1	nt	nt	4	nt	nt	-2	nt
O=C(NC1CCCCC1)c1nc(C2CCNCC2)oc1-c1ccccc1	nt	-3	9	nt	nt	1	nt
CCOC(=O)C1CCCN(C2CC(=O)N(c3ccc(NC(C)=O)cc3)C2=O)C1 (stereo not drawn)	5	-2	-2	0	1	37*	1
CCOC(=O)c1ccc(-c2ccc(-c3cc(=O)oc4cc(OC)c(OC)c(OC)c34)cc2)cc1	-22	-7	3	nt	nt	3	nt
O=C(O)CN1C(=O)S/C(=C\c2ccc3c(c2)OCO3)C1=O	7	-3	2	1	3	33*	4
CC/C(=C/c1sc2ccc(C)cc2[n+]1CCCS(=O)(=O)[O-])SC	nt	nt	3	9	3	39*	23*
COc1cccc(-n2nc(C(N)=O)c(O)cc2=O)c1	3	-10	0	-3	2	4	nt
O=C(NC(=S)Nc1cccc(O)c1)c1cncc(Br)c1	-4	6	-2	-6	2	3	nt
Nc1c(C(=O)N/N=C/c2cccnc2)oc2nc(-c3ccco3)cc(-c3ccco3)c12	nt	2	12	-26	3	46*	3
Nc1ccc2c3c(cccc13)CC2	14	7	-33	-16	-21	66*	9
CC(C)(C)OC(=O)NCCCCCc1nnc(SCc2ccccc2)o1	4	9	-11	-13	-3	81*	0
COc1ccc(-c2oc3c(c2C#CCCCCO)C(OCCO)CC3)cc1 (stereo not drawn)	nt	-2	3	nt	nt	1	nt
CCOc1cc(C=NN2CCCCCC2)ccc1O	7	-8	1	nt	nt	2	nt
CCCN=Cc1sc2ccc(OCC)cc2c1O	nt	-9	13	23	2	88*	29*
O=C1CC(N2CCC(O)(c3ccc(Cl)cc3)CC2)C(=O)N1 (stereo not drawn)	-4	3	-1	-1	-1	54*	2
